In PubChem BioAssay (NCATS):
Records with an inconclusive call do not appear. Activity calls are given as the source filed them. Unless noted, calls come from the whole dose curve; as a rule, active = well fitted curve in the direction sought with a large enough effect; inconclusive = small, poorly fitted or top-dose-only effect, or another doubt; inactive = no such curve, though single readings can be large; an effect the other way counts as inactive or inconclusive.

Experiments:
[1] = target: Endonuclease 4 (Escherichia coli (strain K12)) (UniProt P0A6C1); assay: Counterscreen for APE1 Inhibitors: qHTS Validation Assay for Inhibitors of Endonuclease IV (AID 1708)
How it was run: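 E. coli EndoIV at 2 nM final, preincubated 15 min at room temperature with compound, then 50 nM TAMRA/BHQ-2 THF abasic-site duplex added. Buffer: 50 mM Tris-HCl pH 7.5, 50 mM NaCl, 2 mM MgCl2, 1 mM DTT, 0.01% Tween-20. Kinetic fluorescence increase, third minus first read.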

[2] = qHTS for differential inhibitors of proliferation of Plasmodium falciparum line 7G8 (AID 1815);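 note: parasite growth measured after three days of incubation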
[3] = qHTS for differential inhibitors of proliferation of Plasmodium falciparum line GB4 (AID 1816); details: Potency: Plasmodium falciparum GB4 proliferation inhibition;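 note: parasite growth measured after 72 h incubation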
[4] = qHTS for differential inhibitors of proliferation of Plasmodium falciparum line 3D7 (AID 1876);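 note: parasite growth measured after three days of culture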
[5] = qHTS for differential inhibitors of proliferation of Plasmodium falciparum line D10 (AID 1877);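 note: parasites grown with compound for 72 h before DNA staining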
[6] = qHTS for differential inhibitors of proliferation of Plasmodium falciparum line Dd2 (AID 1882); details: Potency: Plasmodium falciparum Dd2 proliferation inhibition; note: nearly all actives have a fitted effect of over 65% in size
How it was run: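 Dd2-infected erythrocytes (0.3% parasitemia, 2.5% hematocrit final) incubated with compound 72 h at 37 C, 5% CO2; lysed with saponin/Triton buffer containing SYBR Green I, incubated overnight in the dark, then read by fluorescence (485/535 nm). Normalized to 0.29 uM artemisinin and DMSO.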

[7] = qHTS for differential inhibitors of proliferation of Plasmodium falciparum line W2 (AID 1883); details: Potency: Plasmodium falciparum W2 proliferation inhibition;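 note: parasites grown with compound for 72 h before lysis and staining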
[8] = qHTS for differential inhibitors of proliferation of Plasmodium falciparum line HB3 (AID 1886); details: Potency: Plasmodium falciparum HB3 proliferation inhibition;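 note: parasites grown with compound for 72 h before SYBR Green readout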
[9] = target: Ferritin light chain (Equus caballus) (UniProt P02791); assay: qHTS Validation Assay for Identification of Novel General Anesthetics (AID 2323)
Chain of Ferritin light chain (Equus caballus) (P02791 2-175 limits assumed): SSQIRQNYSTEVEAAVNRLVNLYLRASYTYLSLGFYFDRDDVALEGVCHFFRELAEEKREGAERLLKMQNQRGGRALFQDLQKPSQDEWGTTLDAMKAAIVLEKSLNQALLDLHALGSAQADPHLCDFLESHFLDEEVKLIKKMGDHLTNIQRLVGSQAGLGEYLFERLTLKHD
How it was run: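 10 uM horse-spleen apoferritin + 1-AMA (50% saturated, PBS); cpd pin-transferred, 10 min RT. Ex 380/Em 535 nm endpoint. Activity normalized between free 1-AMA and 1-AMA/apoferritin; 4-parameter Hill fit of concentration-response.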

[10] = target: ATP-dependent DNA helicase Q1 (Homo sapiens) (UniProt P46063); assay: qHTS Validation Assay for Inhibitors of RecQ-Like Dna Helicase 1 (RECQ1) (AID 2353)
Chain of ATP-dependent DNA helicase Q1 (Homo sapiens) (P46063 whole entry, looked up): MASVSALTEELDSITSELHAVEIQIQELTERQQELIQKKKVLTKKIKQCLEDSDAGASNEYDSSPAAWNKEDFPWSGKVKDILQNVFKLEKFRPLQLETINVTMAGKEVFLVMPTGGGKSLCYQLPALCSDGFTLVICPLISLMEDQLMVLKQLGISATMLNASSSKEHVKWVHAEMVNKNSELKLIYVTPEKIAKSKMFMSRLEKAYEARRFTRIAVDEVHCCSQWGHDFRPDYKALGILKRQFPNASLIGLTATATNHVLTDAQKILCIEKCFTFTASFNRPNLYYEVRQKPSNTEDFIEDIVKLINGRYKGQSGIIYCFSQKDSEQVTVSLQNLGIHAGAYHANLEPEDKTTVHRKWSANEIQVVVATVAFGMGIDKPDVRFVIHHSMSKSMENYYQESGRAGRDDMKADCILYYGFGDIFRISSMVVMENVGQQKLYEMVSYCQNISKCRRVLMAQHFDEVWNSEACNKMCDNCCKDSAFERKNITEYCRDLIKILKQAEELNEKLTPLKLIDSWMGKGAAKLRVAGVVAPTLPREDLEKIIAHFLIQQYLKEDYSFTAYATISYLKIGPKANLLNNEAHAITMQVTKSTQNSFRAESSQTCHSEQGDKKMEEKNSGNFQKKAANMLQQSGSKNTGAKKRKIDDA
How it was run: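 50 nM RECQ1T1 preincubated 15 min with compound in Tris pH 8.0 buffer with MgCl2, DTT, Tween-20 and 2.5 ug/ml poly(dI-dC); started with 200 nM TAMRA/BHQ-2 forked duplex and 2 mM ATP. Unwinding read as fluorescence (525/598 nm), two reads 2 h apart.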

[11] = Cytometric Cell-Based qHTS for Inhibitors of the mTORC1 Signaling Pathway in MEF (Tsc2-/-, p53-/-) Cells (AID 2660);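 note: percent of cells above a phospho-rpS6 to PI ratio cutoff in each well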
How it was run: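 Cells are plated, treated with compound for 24 hrs at 37 degree Celsius, then fixed, blocked and immunostained for phospho-rpS6 Ser235/236. Propidium iodide counterstain follows. Per-well % positive cells is derived from the PI-normalized phospho-S6 signal.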

[12] = High Content Imaging Cell-Based qHTS for Inhibitors of the mTORC1 Signaling Pathway in MEF (Tsc2-/-, p53-/-) Cells (AID 2666); details: at 38.3 µM (top of the series);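 note: percent of cells scored positive for phospho-rpS6 Ser235/236 immunostaining by imaging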
How it was run: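 Phospho-rpS6 (Ser235/236) immunofluorescence, normalized and scored as % positive cells using rapamycin and DMSO controls, was read in empty-vector Tsc2-/-, p53-/- MEFs after 24 h compound exposure at 37 C; propidium iodide counted cells.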

[13] = High Content Imaging Cell-Based qHTS for Inhibitors of the mTORC1 Signaling Pathway in MEF Cells (AID 2667);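 note: Tsc2-/- p53-/- MEFs stably re-expressing wild-type Tsc2 exposed 24 h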
How it was run: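 WT MEFs (Tsc2-/-, p53-/- re-expressing Tsc2), in DMEM + 10% FBS, were treated with compound for 24 h at 37 C. Cells were then fixed and stained for phospho-rpS6 Ser235/236 with propidium iodide as cell count. Values are % positive cells, with thresholds set against rapamycin-treated cells.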

[14] = Cytometry Cell-Based qHTS for Inhibitors of the mTORC1 Signaling Pathway in MEF cells (AID 2668);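 note: Tsc2-/- p53-/- mouse embryonic fibroblasts stably re-expressing wild-type Tsc2; percent cells positive for phospho-rpS6 Ser235/236 relative to propidium iodide stain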
How it was run: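 Read-out: phospho-rpS6 Ser235/236 immunofluorescence normalized to propidium iodide intensity, scored as % active cells against a rapamycin (7.5 nM) threshold. Cells: Tsc2-/-, p53-/- MEFs stably expressing WT Tsc2, compound-treated 24 hrs at 37 degree Celsius.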

[15] = Validation screen for small molecules that induce DNA re-replication in MCF 10A normal breast cells (AID 463097); note: nearly all actives have a fitted effect of over 60% in size
How it was run: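 250 MCF 10A cells/well; compound pin-transferred; 48 hr, 37 C, 5% CO2; Hoechst 40 min; imaged 405/500-530 nm. Hits = more high-intensity nuclei.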

[16] = target: Ubiquitin carboxyl-terminal hydrolase 2 (Homo sapiens) (UniProt O75604); assay: qHTS Validation Assay for Inhibitors of Ubiquitin-specific Protease USP2a Using CHOP2 as the Reporter (AID 463106)
Chain of Ubiquitin carboxyl-terminal hydrolase 2 (Homo sapiens) (O75604 whole entry, looked up): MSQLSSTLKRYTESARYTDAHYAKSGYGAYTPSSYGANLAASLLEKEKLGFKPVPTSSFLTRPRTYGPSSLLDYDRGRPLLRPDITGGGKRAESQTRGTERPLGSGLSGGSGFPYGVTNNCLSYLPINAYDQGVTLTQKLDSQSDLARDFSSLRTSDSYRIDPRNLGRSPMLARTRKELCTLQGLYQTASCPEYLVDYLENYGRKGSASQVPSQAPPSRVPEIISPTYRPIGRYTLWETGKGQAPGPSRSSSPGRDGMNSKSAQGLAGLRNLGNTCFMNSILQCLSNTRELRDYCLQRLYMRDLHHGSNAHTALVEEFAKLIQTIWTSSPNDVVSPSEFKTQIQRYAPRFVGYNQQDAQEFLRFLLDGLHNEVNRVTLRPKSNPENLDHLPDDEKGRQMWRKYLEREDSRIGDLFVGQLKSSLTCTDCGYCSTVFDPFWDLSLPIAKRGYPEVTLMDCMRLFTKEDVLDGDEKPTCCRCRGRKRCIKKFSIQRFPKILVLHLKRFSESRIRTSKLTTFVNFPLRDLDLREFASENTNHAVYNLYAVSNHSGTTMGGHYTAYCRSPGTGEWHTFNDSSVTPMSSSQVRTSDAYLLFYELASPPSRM
How it was run: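 USP2 core (10 nM final) was preincubated with compound 30 min at RT in pH 8.0 Tris/CaCl2/beta-ME/CHAPS buffer. Ub-CHOP2 and reporter substrate (25 nM final each) were then added, with fluorescence (Ex 485/Em 531) read after 60 min. Data were normalized to NEM full inhibition and fitted to concentration-response curves.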

[17] = target: DNA polymerase III PolC-type (Bacillus subtilis (strain 168)) (UniProt P13267); assay: qHTS Validation Assay for the Inhibitors of DNA Replication in Gram-Positive Bacteria (AID 485295);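 note: reconstituted holoenzyme with PolC plus beta clamp SSB and primase; PicoGreen fluorescence of double-stranded DNA made on primed circular M13 template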
Chain of DNA polymerase III PolC-type (Bacillus subtilis (strain 168)) (P13267 whole entry, looked up): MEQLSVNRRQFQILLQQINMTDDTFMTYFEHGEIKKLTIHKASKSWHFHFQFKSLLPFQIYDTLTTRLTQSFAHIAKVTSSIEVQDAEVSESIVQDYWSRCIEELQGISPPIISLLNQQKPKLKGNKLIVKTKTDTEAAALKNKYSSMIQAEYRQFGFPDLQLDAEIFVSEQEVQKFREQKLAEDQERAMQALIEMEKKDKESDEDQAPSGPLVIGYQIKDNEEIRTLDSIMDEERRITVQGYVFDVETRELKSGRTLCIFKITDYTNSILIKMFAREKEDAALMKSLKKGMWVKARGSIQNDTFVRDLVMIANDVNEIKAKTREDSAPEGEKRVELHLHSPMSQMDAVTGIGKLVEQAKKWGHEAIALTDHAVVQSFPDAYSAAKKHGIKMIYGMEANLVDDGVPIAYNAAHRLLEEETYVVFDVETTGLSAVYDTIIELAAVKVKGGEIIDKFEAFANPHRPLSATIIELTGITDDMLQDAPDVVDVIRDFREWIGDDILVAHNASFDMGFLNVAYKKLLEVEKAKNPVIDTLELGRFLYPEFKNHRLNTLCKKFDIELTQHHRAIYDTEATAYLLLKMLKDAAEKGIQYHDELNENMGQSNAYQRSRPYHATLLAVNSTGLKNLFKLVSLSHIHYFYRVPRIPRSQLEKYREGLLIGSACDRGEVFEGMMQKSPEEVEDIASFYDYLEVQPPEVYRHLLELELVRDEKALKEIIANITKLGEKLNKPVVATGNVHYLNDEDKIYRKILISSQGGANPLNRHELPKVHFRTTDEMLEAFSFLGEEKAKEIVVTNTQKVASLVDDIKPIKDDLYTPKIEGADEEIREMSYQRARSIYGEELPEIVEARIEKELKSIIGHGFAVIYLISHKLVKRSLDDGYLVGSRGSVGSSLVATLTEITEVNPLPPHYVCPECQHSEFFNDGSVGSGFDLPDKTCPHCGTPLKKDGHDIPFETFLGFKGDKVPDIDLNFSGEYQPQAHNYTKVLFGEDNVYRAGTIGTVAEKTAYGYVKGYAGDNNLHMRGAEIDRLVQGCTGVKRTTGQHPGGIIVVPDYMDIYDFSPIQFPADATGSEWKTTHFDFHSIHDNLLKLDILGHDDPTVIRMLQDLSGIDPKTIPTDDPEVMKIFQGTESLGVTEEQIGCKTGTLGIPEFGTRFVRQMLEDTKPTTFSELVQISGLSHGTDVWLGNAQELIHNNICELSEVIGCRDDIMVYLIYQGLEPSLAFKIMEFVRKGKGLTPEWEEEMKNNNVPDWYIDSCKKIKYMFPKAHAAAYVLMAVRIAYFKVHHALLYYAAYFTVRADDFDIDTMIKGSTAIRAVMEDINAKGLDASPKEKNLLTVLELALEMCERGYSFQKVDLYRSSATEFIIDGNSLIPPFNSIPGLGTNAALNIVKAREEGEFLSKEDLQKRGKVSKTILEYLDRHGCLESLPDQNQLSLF
How it was run: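 PicoGreen fluorescence (ex 480–485/em 535–540 nm) reports dsDNA synthesized on ssM13Gori template with dNTPs/NTPs. Enzyme: holoenzyme rebuilt from purified PolC, beta subunit, SSB and primase. Compound preincubated before substrate addition; RT throughout.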

[18] = target: Tumor susceptibility gene 101 protein (Homo sapiens) (UniProt Q99816); assay: qHTS Validation Assay for Iinhibitors of HIV-1 Budding by Blocking the Interaction of PTAP/TSG101 (AID 485342; calls by dose curve)
Chain of Tumor susceptibility gene 101 protein (Homo sapiens) (Q99816 whole entry, looked up, the tested form may be a part): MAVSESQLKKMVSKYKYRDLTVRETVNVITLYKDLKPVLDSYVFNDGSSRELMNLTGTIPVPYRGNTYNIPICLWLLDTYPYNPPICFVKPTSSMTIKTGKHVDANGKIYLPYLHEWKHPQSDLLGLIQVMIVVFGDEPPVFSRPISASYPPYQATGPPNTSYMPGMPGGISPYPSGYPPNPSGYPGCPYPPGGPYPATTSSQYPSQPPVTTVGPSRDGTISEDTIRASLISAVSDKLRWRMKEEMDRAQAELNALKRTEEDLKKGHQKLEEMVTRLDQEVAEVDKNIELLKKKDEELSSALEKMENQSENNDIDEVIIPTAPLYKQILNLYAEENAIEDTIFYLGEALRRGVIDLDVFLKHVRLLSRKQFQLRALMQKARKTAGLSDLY
How it was run: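 FP read-out: FITC-PTAP peptide, 50 nM final, binding Tsg101 binding domain, 10 uM final; 20 min r.t.; 10 mM HEPES pH 7.5, 0.15 M NaCl, 0.01% Tween 20, 3 mM EDTA, 0.1 mM TCEP.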

[19] = qHTS Assay for Identification of Small Molecule Inducers of Hypoxia Response (AID 2120; active = well fitted curve in the direction sought with a large enough effect in the signal ratio, with a control signal flat, not every such curve was filed as active; the % refers to the signal ratio)
How it was run: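 HRE-bla ME-180 cells in Opti-MEM with 0.5% dialyzed FBS, pre-plated 4-5 h, then compound titration for 17 h at 37 degrees Celsius. CCF4 loaded 2.5 h at room temperature; 460/530 nm ratio gave %Activity and AC50 for induction.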

Measured: Potency

CC1(C)CCC(NC(=O)[C@@H](N)CCC(=O)O)CC1
not listed: [19]
inactive: all other assays above

C1CCc2nnnn2CC1
not listed: [12] | [19]
inactive: all other assays above

CCCn1c(=O)[nH]c(=O)c2[nH]cnc21
not listed: [19]
inactive: all other assays above

Nc1ccc(C(=O)O)cc1
inactive: [19]

C[C@@H]1C(=O)NC2=Nc3cccc(Cl)c3CN21
not listed: [3] | [7] | [19]
inactive: all other assays above

CN=C(NC#N)Nc1ccc(C2=NNC(=O)CC2C)cc1 (configuration not stated)
inactive: [1] | [3] | [4] | [5] | [6] | [7] | [8] | [9] | [10] | [15]

CC[C@H](C)C(=O)O[C@H]1CCC=C2C=C[C@H](C)[C@H](CC[C@@H]3C[C@@H](O)CC(=O)O3)[C@H]21
inactive: [11] | [12] | [16] | [17] | [18]

COC1=CC(=O)C[C@@H](C)[C@]12Oc1c(Cl)c(OC)cc(OC)c1C2=O
inactive: [19]

O=C(O)CCCCC(=O)O
inactive: [19]

Nc1cc(Cl)c(NC2=NCCN2)c(Cl)c1
not listed: [1] | [3] | [7] | [19]
inactive: all other assays above
